Reference: PubChem BioAssay
For some of these results: Potency and affinity values are given separately. Active and inactive are the calls of the source. Unless noted, how the calls were made is not given here.

Assays:
[1] = antimalarial activity against Dd2 strain (AID 2302;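 active means growth inhibition above 50% at the single 2 µM test dose, taken to imply half-maximal potency below 2 µM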;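 further: 0% = DMSO untreated growth and 100% = chloroquine plus artemisinin killed control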); details: P. falciparum Dd2 in RBCs, LDH growth readout, 72 h; at 2 µM; stronger effect = higher value
[2] = human hepatoma cell viability loss – ATP luminescence, cytotoxicity control for P. falciparum antimalarial project, primary screen (AID 2303;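 active means inhibition above 50%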;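 further: 0% = DMSO wells and 100% = digitonin-killed cells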); details: HepG2 viability, 24-48 h, at 10 µM, stronger effect = higher value
[3] = molecular target: L-lactate dehydrogenase (Plasmodium falciparum (isolate CDC / Honduras)) (UniProt Q27743); assay: PfLDH activity inhibition – cell lysate, 3D7 strain, counter-screen for P. falciparum growth inhibition project (AID 2304);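 further: 0% = vehicle and 100% = reference inhibitor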; details: P. falciparum 3D7 crude extract, LDH APAD/NBT absorbance; at 2 µM; stronger effect = higher value
Sequence of L-lactate dehydrogenase (Plasmodium falciparum (isolate CDC / Honduras)) (Q27743 whole entry, looked up): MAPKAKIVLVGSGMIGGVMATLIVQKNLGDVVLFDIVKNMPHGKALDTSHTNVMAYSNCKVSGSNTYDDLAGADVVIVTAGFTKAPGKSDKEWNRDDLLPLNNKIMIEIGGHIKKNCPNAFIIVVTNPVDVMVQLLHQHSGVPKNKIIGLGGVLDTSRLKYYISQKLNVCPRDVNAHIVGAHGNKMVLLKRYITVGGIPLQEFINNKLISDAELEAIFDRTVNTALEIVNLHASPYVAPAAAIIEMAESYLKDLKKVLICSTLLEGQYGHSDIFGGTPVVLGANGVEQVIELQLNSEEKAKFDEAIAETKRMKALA

[4] = inhibition of 3D7 malaria parasite growth – strain 3D7 (AID 2306);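 further: 0% = DMSO wells and 100% = chloroquine plus artemisinin control wells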; details: P. falciparum 3D7 erythrocytic growth, LDH absorbance, 72 h; at 2 µM; stronger effect = higher value
[5] = molecular target: Calcium-dependent protein kinase 1 (Plasmodium falciparum (isolate 3D7)) (UniProt P62344); assay: PfCDPK1 kinase inhibitors, biochemical, TCAMS library (AID 1159585; cut-off not given, nearly all actives have IC50 up to about 0.98 µM;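 further: inhibitors leave more ATP so luminescence rises with inhibition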); details: recombinant PfCDPK1, Kinase-Glo ATP depletion luminescence
Sequence of Calcium-dependent protein kinase 1 (Plasmodium falciparum (isolate 3D7)) (P62344 whole entry, looked up): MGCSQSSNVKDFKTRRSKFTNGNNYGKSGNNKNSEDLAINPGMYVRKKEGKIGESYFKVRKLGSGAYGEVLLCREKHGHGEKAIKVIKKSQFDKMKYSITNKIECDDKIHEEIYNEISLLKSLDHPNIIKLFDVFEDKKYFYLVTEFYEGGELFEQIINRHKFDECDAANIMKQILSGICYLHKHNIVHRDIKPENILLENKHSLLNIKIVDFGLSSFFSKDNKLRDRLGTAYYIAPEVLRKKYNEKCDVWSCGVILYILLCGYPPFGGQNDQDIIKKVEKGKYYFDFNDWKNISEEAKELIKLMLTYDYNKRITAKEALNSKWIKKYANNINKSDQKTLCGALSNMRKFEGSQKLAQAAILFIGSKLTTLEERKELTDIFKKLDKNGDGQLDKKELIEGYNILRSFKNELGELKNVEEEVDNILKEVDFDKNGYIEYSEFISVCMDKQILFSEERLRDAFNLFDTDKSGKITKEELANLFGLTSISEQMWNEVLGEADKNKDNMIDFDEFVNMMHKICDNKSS

[6] = molecular target: Plasmodium falciparum protein kinase 6 (PK6, PF3D7_1337100) (UniProt Q8IDW1); assay: PfPK6 kinase inhibitors, biochemical, TCAMS library (AID 1159586); details: recombinant PfPK6, Kinase-Glo ATP depletion luminescence
Sequence of Plasmodium falciparum protein kinase 6 (PK6, PF3D7_1337100) (Q8IDW1 1-305): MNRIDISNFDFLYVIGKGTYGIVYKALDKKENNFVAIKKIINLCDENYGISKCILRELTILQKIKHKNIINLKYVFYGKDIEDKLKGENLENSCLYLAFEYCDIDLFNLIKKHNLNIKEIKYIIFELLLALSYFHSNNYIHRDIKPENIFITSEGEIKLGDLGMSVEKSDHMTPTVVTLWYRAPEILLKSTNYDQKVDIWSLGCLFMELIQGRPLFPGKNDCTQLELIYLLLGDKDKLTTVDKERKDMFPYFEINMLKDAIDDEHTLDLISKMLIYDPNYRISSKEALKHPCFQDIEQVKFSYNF

[7] = molecular target: Protein kinase 7 (PK7), Plasmodium falciparum 3D7 (PF3D7_0213400) (UniProt Q7YTF7); assay: inhibition of Plasmodium PK7 catalytic activity – biochemical, TCAMS antimalarial set, Kinase-Glo luminescence (AID 1159587); details: recombinant PfPK7, Kinase-Glo ATP depletion luminescence
Sequence of Protein kinase 7 (PK7), Plasmodium falciparum 3D7 (PF3D7_0213400) (Q7YTF7 1-343): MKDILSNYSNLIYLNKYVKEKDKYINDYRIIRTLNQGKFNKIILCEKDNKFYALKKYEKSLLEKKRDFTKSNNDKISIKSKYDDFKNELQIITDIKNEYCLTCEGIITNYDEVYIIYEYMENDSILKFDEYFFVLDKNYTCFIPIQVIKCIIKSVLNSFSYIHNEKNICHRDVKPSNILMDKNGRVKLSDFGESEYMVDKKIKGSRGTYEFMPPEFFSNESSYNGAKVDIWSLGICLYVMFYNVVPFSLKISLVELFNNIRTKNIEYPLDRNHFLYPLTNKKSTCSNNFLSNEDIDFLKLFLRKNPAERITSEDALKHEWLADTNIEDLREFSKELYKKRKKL

[8] = molecular target: Calcium-dependent protein kinase 4 (Plasmodium falciparum (isolate 3D7)) (UniProt Q8IBS5); assay: PfCDPK4 kinase inhibitors, biochemical, TCAMS library (AID 1159588; cut-off not given, nearly all actives have IC50 up to about 0.91 µM); details: recombinant PfCDPK4, Kinase-Glo ATP depletion luminescence
Sequence of Calcium-dependent protein kinase 4 (Plasmodium falciparum (isolate 3D7)) (Q8IBS5 whole entry, looked up): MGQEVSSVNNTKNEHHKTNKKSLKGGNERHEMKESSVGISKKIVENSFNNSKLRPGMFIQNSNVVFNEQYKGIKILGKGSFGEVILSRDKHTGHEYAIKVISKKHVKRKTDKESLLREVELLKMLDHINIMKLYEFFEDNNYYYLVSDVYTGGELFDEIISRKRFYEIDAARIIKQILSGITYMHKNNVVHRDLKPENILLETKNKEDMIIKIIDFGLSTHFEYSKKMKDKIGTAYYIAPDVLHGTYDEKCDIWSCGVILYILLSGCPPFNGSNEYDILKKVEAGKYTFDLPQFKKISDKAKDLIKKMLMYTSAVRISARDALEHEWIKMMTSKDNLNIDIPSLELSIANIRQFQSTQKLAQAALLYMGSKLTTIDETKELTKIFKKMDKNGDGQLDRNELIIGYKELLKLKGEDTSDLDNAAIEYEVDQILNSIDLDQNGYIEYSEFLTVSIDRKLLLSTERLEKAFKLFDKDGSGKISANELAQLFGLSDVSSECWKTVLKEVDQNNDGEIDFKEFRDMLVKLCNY

CCN(CCCN1CCCCC1)c1cc(C)nc(Nc2cc(Br)ccc2C)n1
active: growth inhibition [4] 98%
inactive: growth inhibition [1] 39% | inhibition [2] 32% | inhibition [3] -7% | outcome [5] | outcome [6] | outcome [7] | outcome [8]

CN1CCN(Cc2c(O)ccc3c(=O)c(Oc4ccc(C(C)(C)C)cc4)c(C(F)(F)F)oc23)CC1
inactive: inhibition [2] -13% | inhibition [3] 4% | outcome [5] | outcome [6] | outcome [7] | outcome [8]
active: growth inhibition [1] 88% | growth inhibition [4] 99%

O=C(Nc1ccc(N2CCCCC2)c(Cl)c1)c1ccc(Br)o1
active: growth inhibition [1] 94% | growth inhibition [4] 94%
inactive: inhibition [2] -8% | inhibition [3] -1% | outcome [5] | outcome [6] | outcome [7] | outcome [8]

Cc1cccc2[nH]c(-c3cccc(-c4ccc(NC(=O)Nc5cccc(C#N)c5)cc4)c3)nc12
active: growth inhibition [1] 91% | inhibition [2] 50% | growth inhibition [4] 101%
inactive: inhibition [3] 6% | outcome [5] | outcome [6] | outcome [7] | outcome [8]

CN1CCCC1CCNCc1cccc(-c2cnc(N3CCCC(C)(C)C3)nc2)c1 (stereo not drawn)
active: growth inhibition [1] 95% | inhibition [2] 99% | growth inhibition [4] 98%
inactive: inhibition [3] 5% | outcome [5] | outcome [6] | outcome [7] | outcome [8]

CC(C)c1ccc(C2CCN(CCCCNC(=O)c3ccc(NC(=O)c4ccc(C(F)(F)F)cc4)cc3)CC2)c(O)c1
active: growth inhibition [1] 100% | growth inhibition [4] 99%
inactive: inhibition [2] 47% | inhibition [3] 7% | outcome [5] | outcome [6] | outcome [7] | outcome [8]

OC(Cn1ccnc1)(c1ccc(Cl)cc1Cl)C1CCCCC1 (stereo not drawn)
active: growth inhibition [1] 58% | growth inhibition [4] 98%
inactive: inhibition [2] 7% | inhibition [3] 7% | outcome [5] | outcome [6] | outcome [7] | outcome [8]

O=C(/C=C/c1ccc(Cl)c(Cl)c1)NCCCCCN1CCC(NC(=O)NC2CCCC2)CC1
active: growth inhibition [4] 99%
inactive: growth inhibition [1] 31% | inhibition [2] 21% | inhibition [3] -1% | outcome [5] | outcome [6] | outcome [7] | outcome [8]

C=CCN(c1nc(NC)nc(NCc2c(OC)cccc2OC)n1)C1CCCC1
inactive: inhibition [2] 18% | inhibition [3] -3% | outcome [5] | outcome [6] | outcome [7] | outcome [8]
active: growth inhibition [1] 70% | growth inhibition [4] 85%

O=C(NCCc1ccc(O)cc1)n1c2ccccc2c2ccccc21
inactive: inhibition [2] 3% | inhibition [3] -1% | outcome [5] | outcome [6] | outcome [7] | outcome [8]
active: growth inhibition [1] 76% | growth inhibition [4] 83%

O=C(NCCCCN1CCC(c2ccc3ccccc3c2O)CC1)c1ccc(-c2ccc(Cl)cc2)cc1
active: growth inhibition [1] 99% | inhibition [2] 84% | growth inhibition [4] 101%
inactive: inhibition [3] -2% | outcome [5] | outcome [6] | outcome [7] | outcome [8]

CC(O)C1CCCCN1C(=O)c1ccc(-c2ccc(-c3nc4ccccc4[nH]3)s2)cc1 (stereo not drawn)
active: growth inhibition [1] 98% | growth inhibition [4] 101%
inactive: inhibition [2] 33% | inhibition [3] -2% | outcome [5] | outcome [6] | outcome [7] | outcome [8]

Fc1ccccc1CNc1ncc(-c2ccsc2)c(-c2nccs2)n1
inactive: inhibition [2] 11% | inhibition [3] -6% | outcome [5] | outcome [6] | outcome [7] | outcome [8]
active: growth inhibition [1] 71% | growth inhibition [4] 86%

CC1(C)N=C(N)N=C(N)N1OCc1ccc2c(c1)OCO2
active: growth inhibition [1] 86% | inhibition [2] 66% | growth inhibition [4] 93%
inactive: inhibition [3] -3% | outcome [5] | outcome [6] | outcome [7] | outcome [8]

CN1CCCC(COc2cc3c(cc2Br)CCN3C(=O)Nc2ccc(-c3ccncc3)c(Cl)c2)C1 (stereo not drawn)
active: growth inhibition [1] 96% | inhibition [2] 99% | growth inhibition [4] 100%
inactive: inhibition [3] -2% | outcome [5] | outcome [6] | outcome [7] | outcome [8]

CC(C)c1cccc(C(C)C)c1NC(=O)NNC(=O)c1ccc(CCN2CCC(c3nc(COCC(F)(F)F)c(-c4ccc(F)cc4)o3)CC2)cc1
inactive: growth inhibition [1] 34% | inhibition [3] -2% | outcome [5] | outcome [6] | outcome [7] | outcome [8]
active: inhibition [2] 61% | growth inhibition [4] 88%

COc1ccc2[nH]cc(C3CCN(CCC4CCN(C(=O)/C=C/c5ccc(Cl)c(Cl)c5)CC4)CC3)c2c1
inactive: inhibition [3] 3% | outcome [5] | outcome [6] | outcome [7] | outcome [8]
active: growth inhibition [1] 56% | inhibition [2] 52% | growth inhibition [4] 101%

COc1c(C2CCN(CCCCNC(=O)c3ccc(-c4ccc(Cl)cc4)c(O)c3)CC2)ccc2c1CCCC2
inactive: inhibition [3] -5% | outcome [5] | outcome [6] | outcome [7] | outcome [8]
active: growth inhibition [1] 99% | inhibition [2] 91% | growth inhibition [4] 102%

CCNC(=O)c1ccc(-n2nc(C)cc2-c2ccccc2)cc1
active: growth inhibition [1] 54% | growth inhibition [4] 89%
inactive: inhibition [2] 11% | inhibition [3] 2% | outcome [5] | outcome [6] | outcome [7] | outcome [8]

CC(C)N1CCC(NC(=O)N2CCCN(c3ncnc4cc(-c5ccccc5)sc34)CC2)CC1
active: growth inhibition [4] 87%
inactive: growth inhibition [1] 11% | inhibition [2] 31% | inhibition [3] -4% | outcome [5] | outcome [6] | outcome [7] | outcome [8]

COc1cc2c(c(Cl)c1OC)CCN(Cc1ccccc1)CC2c1ccc(NC(=O)C(F)(F)F)cc1 (stereo not drawn)
inactive: inhibition [2] 0% | inhibition [3] -2% | outcome [5] | outcome [6] | outcome [7] | outcome [8]
active: growth inhibition [1] 79% | growth inhibition [4] 85%

N#Cc1ccc2c(c1)CCN(CCC1CCC(NC(=O)/C=C/c3ccc4[nH]ccc4c3)CC1)CC2 (stereo not drawn)
inactive: growth inhibition [1] 27% | inhibition [2] 2% | inhibition [3] 2% | outcome [5] | outcome [6] | outcome [7] | outcome [8]
active: growth inhibition [4] 93%

Cc1nn(-c2cccc(Cl)c2)c2c1C(C(=O)c1ccc3c(c1)OCO3)CC(=O)N2 (stereo not drawn)
active: growth inhibition [1] 95% | growth inhibition [4] 98%
inactive: inhibition [2] 5% | inhibition [3] -5% | outcome [5] | outcome [6] | outcome [7] | outcome [8]

COc1cc(OC)cc(-c2nn(-c3ccc([N+](=O)[O-])cc3C#N)c(=S)n2Cc2ccco2)c1
inactive: inhibition [2] 11% | inhibition [3] -6% | outcome [5] | outcome [6] | outcome [7] | outcome [8]
active: growth inhibition [1] 100% | growth inhibition [4] 100%

CCOc1cc(C)ccc1NC1CCN(CCCCNC(=O)c2ccc(NC(=O)c3ccc(Cl)cc3)cc2)CC1
active: growth inhibition [1] 70% | growth inhibition [4] 101%
inactive: inhibition [2] 17% | inhibition [3] -2% | outcome [5] | outcome [6] | outcome [7] | outcome [8]

NCC1CCCN1Cc1ccc(-c2ccc(-c3nc4ccc(C(F)(F)F)cc4[nH]3)s2)cc1 (stereo not drawn)
active: growth inhibition [1] 97% | growth inhibition [4] 102%
inactive: inhibition [2] 31% | inhibition [3] -3% | outcome [5] | outcome [6] | outcome [7] | outcome [8]

CC(=O)N1N=C(c2ccccc2)Sc2c1nc(-c1ccc(Cl)cc1)n2C(C)=O
inactive: growth inhibition [1] 18% | inhibition [2] -1% | inhibition [3] 0% | outcome [5] | outcome [6] | outcome [7] | outcome [8]
active: growth inhibition [4] 94%

CS(=O)(=O)c1ccccc1CNC(=O)c1ccc(-c2cccc(-c3nc4ccc(C(F)(F)F)cc4[nH]3)c2)cc1
inactive: growth inhibition [1] 4% | inhibition [2] 36% | inhibition [3] 4% | outcome [5] | outcome [6] | outcome [7] | outcome [8]
active: growth inhibition [4] 91%

COc1cc2nc(N3CCN(c4nc(N)c5cc(OC)c(OC)cc5n4)CC3)nc(N)c2cc1OC
active: growth inhibition [1] 99% | growth inhibition [4] 101%
inactive: inhibition [2] 13% | inhibition [3] -4% | outcome [5] | outcome [6] | outcome [7] | outcome [8]

COc1cc(NC(=O)c2ccc(-c3ccc(C(C)=O)cc3)s2)ccc1OCCN1CCCC1
active: growth inhibition [1] 63% | growth inhibition [4] 100%
inactive: inhibition [2] 31% | inhibition [3] 3% | outcome [5] | outcome [6] | outcome [7] | outcome [8]

CO/C(=C\C=C\c1cc2cc(Cl)c(Cl)cc2[nH]1)C(=O)NC1CCN(CCNc2ccccc2)CC1
active: growth inhibition [1] 98% | inhibition [2] 60% | growth inhibition [4] 102%
inactive: inhibition [3] 1% | outcome [5] | outcome [6] | outcome [7] | outcome [8]

COc1cc(OC)c2c(c1Cl)O[C@]1(C2=O)C(=O)C(Cc2ccccc2)(Cc2ccccc2)C(=O)C[C@H]1C
active: growth inhibition [4] 90%
inactive: growth inhibition [1] 45% | inhibition [2] -12% | inhibition [3] -3% | outcome [5] | outcome [6] | outcome [7] | outcome [8]

Cc1ccoc1C(=O)Nc1cccc(-c2cccc(-c3nc4c(C)cccc4[nH]3)c2)c1
active: growth inhibition [1] 79% | growth inhibition [4] 101%
inactive: inhibition [2] 17% | inhibition [3] -3% | outcome [5] | outcome [6] | outcome [7] | outcome [8]

CCc1c(CCNCCCCCCNCCc2ccc3c(c2C)OCO3)ccc2c1OCO2
active: inhibition [2] 59% | growth inhibition [4] 101%
inactive: growth inhibition [1] 7% | inhibition [3] 7% | outcome [5] | outcome [6] | outcome [7] | outcome [8]

O=C(Nc1cccc(OC2CCN(Cc3ccsc3)CC2)c1)c1ccc(C(F)(F)F)cc1
active: growth inhibition [4] 98%
inactive: growth inhibition [1] 5% | inhibition [2] 25% | inhibition [3] -2% | outcome [5] | outcome [6] | outcome [7] | outcome [8]

Cc1cccc2[nH]c(-c3ccc(-c4ccc(CN5CCCCC5)cc4)s3)nc12
inactive: inhibition [2] 16% | inhibition [3] -2% | outcome [5] | outcome [6] | outcome [7] | outcome [8]
active: growth inhibition [1] 87% | growth inhibition [4] 99%

O=C(Cn1c2ccccc2c(=O)c2ccc(Cl)cc21)Nc1ccc(C(F)(F)F)cc1
inactive: inhibition [2] 30% | inhibition [3] -3% | outcome [5] | outcome [6] | outcome [7] | outcome [8]
active: growth inhibition [1] 100% | growth inhibition [4] 99%

Cc1cccc(NC(=O)N(Cc2cc3cc(C)cc(C)c3[nH]c2=O)C2CC2)c1
inactive: inhibition [2] 3% | inhibition [3] 2% | outcome [5] | outcome [6] | outcome [7] | outcome [8]
active: growth inhibition [1] 94% | growth inhibition [4] 97%

O=c1[nH]c2ccc3[nH]cccc3c2c1C=Nc1ccc(Cn2ccnc2)cc1
active: growth inhibition [1] 85% | growth inhibition [4] 101%
inactive: inhibition [2] 33% | inhibition [3] 1% | outcome [5] | outcome [6] | outcome [7] | outcome [8]

CCc1[nH]nc(C(=O)NC2CCN(CC3(c4ccc(OC)cc4)CCCCC3)CC2)c1C
active: growth inhibition [1] 90% | growth inhibition [4] 90%
inactive: inhibition [2] 2% | inhibition [3] -1% | outcome [5] | outcome [6] | outcome [7] | outcome [8]

COc1ccc(Nc2ncc3c(-c4cccc(NC(=O)Cc5cccnc5)c4)c[nH]c3n2)cc1OC
active: growth inhibition [1] 85% | growth inhibition [4] 98%
inactive: inhibition [2] 27% | inhibition [3] 1% | outcome [5] | outcome [6] | outcome [7] | outcome [8]
